# Among all 330,000 compounds or so, about 1,900 (0.58%) were called active. Not shown: some 4% with an inconclusive outcome. Only a sample is shown. Results with a measured potency or affinity are listed apart. A number with no mark means an inactive call. No stated cut-off is given here; in the data, inconclusive means inhibition above about 70% without an active follow-up result; inactive means below that.
# Test: M. tuberculosis growth inhibition, HTS (AID 449762);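 further: bacterial growth assessed after seven days of incubation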
# Details: M. tuberculosis H37Rv growth inhibition, 7H9 media; at 25 µM; stronger effect = higher value
row,SMILES,inhibition [%]
1,Cc1cc(C)c(CN2CCC(n3nccc3NC(=O)CCOc3ccccc3)CC2)cc1C,67.4
2,O=C(Nc1ccc(-c2ccccc2)cc1)c1ccccc1,9.06
3,COc1ccc(OCCN(C)CC(=O)Nc2c(C)cccc2C)cc1,-3.93
4,Cc1c(C(=O)Nc2ccc(F)c(F)c2)oc2ccc(S(=O)(=O)N3CCCCC3)cc12,4.31
5,N=c1c2ccccc2nnn1-c1ccc(C(F)(F)F)cc1,-1.84
6,Fc1ccc(Nc2ncnc3ccccc23)cc1,4.5
7,O=C(Nc1ncc2c(n1)-c1ccccc1OC2)c1ccc(Cl)cc1Cl,-7.91
8,CCCCc1ncc(CN2CCN(Cc3ccc(C)cc3)C(CCO)C2)[nH]1 (stereo unspecified),0.18
9,COc1ccc(NC(=O)C(=S)NC2CCCCC2)cc1,8.92
10,C=CCc1c(C)nc(C)nc1N/N=C/c1ccccc1,-2.25
11,C=CCc1c(C)nc(C)nc1N/N=C/c1ccc(F)cc1,6.56
12,C#CCOCCOCCOCCNc1nc(N2CCN(C(=O)[C@H](CCC(=O)O)n3cc([C@@H](N)[C@H](C)CC)nn3)CC2)nc(N2CCN(C(=O)[C@H](CCC(=O)O)n3cc([C@@H](N)CCSC)nn3)CC2)n1,3.47
13,O=C1C=C(c2ccc3c(c2)oc2ccccc23)C[C@@H](c2ccc3c(c2)OCO3)C1,36.8
14,FC(F)(F)c1ccc(C2[C@H]3CN(CC4CCCCC4)[C@H](c4ccccc4)C34CC2(c2cccnc2)C4)cc1 (stereo partly specified),58
15,c1ccc(C2[C@H]3CN(CC4CCCCC4)[C@H](c4ccccc4)C34CC2(c2ccccc2)C4)cc1 (stereo partly specified),2.3
16,CC(C)(C#CCCCCC#CC(C)(C)[N+](C)(C)C)[N+](C)(C)C,-2.46
17,Cc1ccc(C(=O)/C=C/C(=O)O)cc1,-2.7
18,Cc1ccc(/C=C/C(=O)c2ccc(C)cc2)cc1,-12.1
19,Cc1cc(Nc2ccc(C(=O)O)cc2)n2nc(C)nc2n1,-2.73
20,O=C(Nc1ccccc1)c1nc2ccccc2s1,23.7
21,O=C(COc1ccccc1)Nc1nnc(-c2ccccc2Cl)o1,28.7
22,OC1CCCN(Cc2nc(Cc3ccccc3Cl)no2)C1 (stereo unspecified),-6.97
23,CCCCC[C@@H](O)c1cc2ccccc2c(=O)o1,-0.25

row,SMILES,inhibition [%]
1,O=C(O)c1ccccc1Nc1cccc(OCc2ccc3ccccc3n2)c1,-1.2
2,CCc1ccc2c(c1)C(c1ccc(N3CCOCC3)cc1)=NNC(c1ccncc1)=N2,44.4
3,CCOC(=O)C1CCCN(C(=O)CCCn2c(=O)c3cccn3c3cccnc32)C1 (stereo unspecified),1.46
4,Cc1ccc(N2CC(C(=O)N3CCC(C(=O)Nc4ccc(Br)cc4)CC3)CC2=O)cc1 (stereo unspecified),32.6
5,CCc1ccc(N=c2c([N+](=O)[O-])nn(-c3ccccc3)n2O)cc1,64.6
6,COc1ccccc1N=c1c2c([N+](=O)[O-])cc([N+](=O)[O-])cc2n(O)n1-c1ccccc1OC,-0.38
7,COc1ccc(C(=O)N(CC2CCCO2)C(C(=O)NC2CCCC2)c2ccc(C)cc2)cc1OC (stereo unspecified),-13.5
8,COc1ccc(C(=O)CN2CC(C)SC2=Nc2ccc(Cl)cc2)cc1 (stereo unspecified),13.6
9,CN(C)/C=C1/OC(=O)C(C#N)=C1c1ccc(Cl)cc1,-3.95
10,O=C1O/C(=C/c2ccccc2)c2ccccc21,4.48
11,O=C1CC(c2ccc(Cl)cc2)CC(=O)C1CS(=O)(=O)c1ccccc1 (stereo unspecified),5.94
12,CCC(=O)N1N=C(c2ccc(NS(=O)(=O)c3ccccc3)cc2)CC1c1ccco1 (stereo unspecified),1.78
13,CCn1c(=O)c2c(nc3n2CCCN3CCc2ccccc2)n(C)c1=O,6.27
14,Cc1nc(N)nc(Cl)c1Cc1ccc(Cl)cc1,0.95
15,COc1ccc(Cc2c(C)nc(N)nc2Cl)cc1,8.87
16,COc1cc(OC)cc(C(=O)NCC(=O)OCC(=O)N2CCc3ccccc32)c1,5.39
17,Cc1cc2c(nn1)CCc1c-2no[n+]1[O-],-1.95
18,O=C(CN1CCN(c2nc(-c3ccccc3)cs2)CC1)Nc1ccc2c(c1)OCO2,-7.77
19,O=C(CN1CCN(c2ncccn2)CC1)NCc1ccc2c(c1)OCO2,-8.33
20,O=C1C2CC=C(Cl)CC2C(=O)N1CC1Cc2ccccc2CO1 (stereo unspecified),-2.11
21,N#Cc1cccc(NC(=O)CCc2ccc(S(=O)(=O)N3CCOCC3)cc2)c1,2.35
22,CCOc1ccc(CCNC(=O)C2CCN(c3nnc(-n4cccc4)s3)CC2)cc1,-2
23,CCOc1ccc2nc(N3CCCC(C(=O)NCCCN4C(C)CCCC4C)C3)sc2c1 (stereo unspecified),6.54

row,SMILES,inhibition [%]
1,OCC[C@H]1C[C@@H](O)[C@H](O)[C@@]2(Cc3ccccc3CO2)O1,-8.04
2,O=C(CSc1nnc(Nc2ccccc2F)s1)NC(=O)CN1CCCC1=O,-10.7
3,Cc1nn(Cc2cccc(C(=O)Nn3cc([N+](=O)[O-])cn3)c2)c(C)c1[N+](=O)[O-],10.2
4,COc1ccc(OCc2cccc(C(=O)NN)c2)cc1,5.13
5,CC1CCN(C(=O)Cn2nnc(-c3ccccc3)n2)CC1,5.98
6,Cc1ccsc1/C=C1\SC(N2CC(C)OC(C)C2)=NC1=O (stereo unspecified),67.9
7,Cc1ccsc1/C=C1/SC(N2CC(C)OC(C)C2)=NC1=O (stereo unspecified),68.3
8,O=C1N=C(N2CCCC2)S/C1=C\c1ccccc1,0.89
9,CC(C)(C)c1ccc(/C=C2/SC(N3CCCC3)=NC2=O)cc1,24.7
10,COC(=O)C(CCCN1C(=O)c2ccccc2C1=O)(NC(C)=O)c1nnn(C)n1 (stereo unspecified),-2.74
11,COC(=O)c1cccc(-c2noc(-c3ccccc3F)n2)c1,-2.87
12,Cc1ccc(NC(=O)c2sccc2-n2cccc2)c(Cl)c1,4.85
13,Cc1cccc(NC(=O)c2sccc2-n2cccc2)c1C,6.88
14,Cc1ccc2cc(CN(c3ccccc3C)S(=O)(=O)c3ccccc3)c(=O)[nH]c2c1,11.1
15,Nc1sccc1C(=O)c1ccccc1,-3.41
16,CNC(=O)c1ccsc1NC(=O)c1ccccc1,-14.7
17,COc1ccc(CCNCC(O)COc2ccc(Cl)cc2)cc1OC (stereo unspecified),-0.15
18,Cc1cc(OCC(O)CNC(C)(C)C)ccc1Cl (stereo unspecified),-5.73
19,Cc1cc(C)c(OCC(=O)OCC(=O)NC2CCCCCCC2)c(C)c1,-6.93
20,CCN(CC)S(=O)(=O)c1ccc(C(=O)NNC2=NS(=O)(=O)c3ccccc32)cc1,-5.34
21,O=c1[nH]c(CN2CCN(c3ccccc3Cl)CC2)nc2ccsc12,6.57
22,COc1ccccc1N1CCN(Cc2nc3ccsc3c(=O)[nH]2)CC1,-2.58
23,COC(=O)C1=C(c2c(C)noc2C)C[C@@H]2CC[C@H]1N2C(=O)N1CCC(C)CC1,-12.5

row,SMILES,inhibition [%]
1,COc1ccc(-c2nnc(SCc3ccc(C(=O)O)cc3)n2C)cc1OC,2.72
2,COc1ccc(C(=O)C2CCN(C(=S)NCC3CCCO3)CC2)cc1 (stereo unspecified),0.55
3,CC(C)=CCC[C@](C)(O[C@@H]1O[C@H](CO[C@@H]2OC[C@@H](O)[C@H](O)[C@H]2O)[C@@H](O)[C@H](O)[C@H]1O)C1CC[C@]2(C)C1[C@H](O)CC1[C@@]3(C)CC[C@H](O[C@@H]4O[C@H](CO)[C@@H](O)[C@H](O)[C@H]4O)C(C)(C)C3CC[C@]12C (stereo partly specified),1.5
4,CC(C)=CCC[C@](C)(O)C1CC[C@]2(C)C1[C@H](O)CC1[C@@]3(C)CC[C@H](O[C@@H]4O[C@H](CO)[C@@H](O)[C@H](O)[C@H]4O[C@@H]4O[C@H](CO)[C@@H](O)[C@H](O)[C@H]4O)C(C)(C)C3CC[C@]12C (stereo partly specified),-2.47
5,N#Cc1cc(Nc2c(N)nc[nH]c2=O)c([N+](=O)[O-])cc1C#N,-9.11
6,CCc1ccccc1OCCCOc1ccc(OC)cc1,3.7
7,Cc1[nH]c2ccccc2c1C(=O)COC(=O)c1ccccc1O,-1.43
8,O=C(COC(=O)c1ccc([N+](=O)[O-])s1)NCc1ccccc1,40.3
9,CC(C)[C@H](NC(N)=O)C(=O)NNC(=O)COc1cccc(C(F)(F)F)c1,-1.74
10,CC(C)Oc1ccc(NC(N)=O)cc1,-11.6
11,CC(C)NC(=O)COc1ccc(OCc2ccccc2)cc1,-4.33
12,CCOc1ccc(NC(C)=O)cc1,3.93
13,CCOC(=O)C(=O)Nc1ccc(OCc2ccccc2)cc1,62.7
14,Cc1ccc(S(=O)(=O)n2nc(-n3c(C)ccc3C)c3c(F)cccc32)c2ccccc12,11.8
15,O=C(N/N=C/C=C/c1ccccc1[N+](=O)[O-])c1cccs1,-11.8
16,O=C(N/N=C/C=C/c1ccc([N+](=O)[O-])cc1)c1cccs1,3.01
17,Cc1noc(NS(=O)(=O)c2ccc(NC(=O)C(C)(C)C)cc2)c1C,3.27
18,C=CCNC(=O)Cc1ccc(S(=O)(=O)N2CCOCC2)s1,-1.17
19,COc1cc(C(C)=O)ccc1OCC(O)Cn1nc(C)c(Br)c1C (stereo unspecified),3.09
20,NS(=O)(=O)c1ccc(CNC(=O)c2ccc3ccccc3n2)cc1,7.68
21,O=C(Cc1cn2ccsc2n1)Nc1nc2c(s1)CN(Cc1ccccc1)CC2,-6
22,O=C(Cc1cn2ccsc2n1)Nc1nc2c(s1)CCCC2,-0.56

# From PubChem BioAssay AID449762 (Southern Research Specialized Biocontainment Screening …, 2010)
